Source: PubChem BioAssay AID624416 (The Scripps Research Institute Molecular Screening Center, 2012)
The whole screen tested about 360,000 compounds, of which about 1,500 (0.42%) were called active. Shown is part of a subset that was picked to be rich in actives. A number with no mark means an inactive call. No stated cut-off is given here; in the data, active means inhibition above about 8.5%; inactive means the rest.

What follows are compounds tested on HIV-1 gp120 / PG9 antibody interaction (assay: binders of HIV-1 gp120 antibody PG9, primary screen, biochemical, TR-FRET (AID 624416)). Details: TR-FRET gp120-PG9 antibody binding; at 6.7 µM; active compounds read high.

| SMILES | inhibition |
| --- | --- |
| N#CC1=C(N)Oc2c(c(=O)oc3ccccc23)C1c1ccccc1OC(=O)c1cccs1 (stereo not given) | 11% (active) |
| CC(=O)Nc1ccc(C(=O)C(Cc2ccccc2)N(C)C)cc1 (stereo not given) | -2.82% |
| CCN(CC)C(=O)c1ccc(NC(=O)c2sccc2-c2ccccc2)cc1 | 9.48% (active) |
| COc1ccc(C2C=C(C)Oc3c2c(=O)oc2ccccc32)cc1OC (stereo not given) | 0.19% |
| CN1CCN(Cc2ccccc2C(F)(F)F)CC1 | 1.87% |
| O=C1NC(=O)C(CCc2ccccn2)(Cc2cccc(Cl)c2Cl)C(=O)N1c1ccc(Br)cc1 (stereo not given) | -0.96% |
| Cc1cc2ccccn2c1C(C[N+](=O)[O-])c1c(F)cccc1Cl (stereo not given) | 1.04% |
| C[C@]12CCCCC1=CC(=O)C1C2CC[C@@]2(C)C1C[C@@H](F)[C@@H]2O (stereo not given in full) | 0.27% |
| CCN(CC)C(=O)c1ccc(NC(=O)c2cc(-n3cnnc3)ccc2Cl)cc1 | -0.62% |
| CCNc1nc2[nH]c(=O)c3c(c2s1)OC(N)=C(C#N)C3c1cccs1 (stereo not given) | -1.83% |
